Experimental data from PubChem BioAssay (EPA / NIEHS).
Inconclusive results are not listed. Activity calls are given as the source filed them. How the source made its calls, unless noted: active means hit-call score of the fitted dose curve at least 0.9, where 1 is the maximum; inactive means score below 0.9.

Legend:
[1] = CCTE_Simmons_MITO_basal_resp_rate: CCTE's HepG2 Seahorse XF Respirometric Screening Assay at Basal Respiratory State, Simmons Lab (AID 2284001); details: actives raise or lower the signal
In short: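 HepG2 cells were given test chemicals at 7 concentrations, 125 nM to 100 uM final, and oxygen consumption rate was read every 6 min (3 min mix, 3 min measure) over 72 min. Basal-phase OCR was fitted bidirectionally against DMSO.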

[2] = CCTE_Simmons_MITO_max_resp_rate: CCTE's HepG2 Seahorse XF Respirometric Screening Assay at Maximal Respiratory State [uncoupled], Simmons Lab (AID 2284002); details: actives raise or lower the signal
In short: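 HepG2 oxygen consumption measured on Seahorse XF after FCCP uncoupling, following test compound injection; 7 concentrations from 125 nM to 100 uM final. Readings every 6 min over 72 min, three biological replicates; bidirectional fit versus DMSO.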

[3] = CCTE_Simmons_MITO_inhib_resp_rate: CCTE's HepG2 Seahorse XF Respirometric Screening Assay at Inhibited Respiratory State [full ETC block], Simmons Lab (AID 2284006); details: actives raise or lower the signal
In short: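 HepG2 oxygen consumption was measured by Seahorse XF after compound, FCCP, then rotenone/antimycin A injections. Seven concentrations from 125 nM to 100 uM (final) were tested, with 6-min kinetic reads over 72 minutes. Inhibited-state OCR was fitted bidirectionally against DMSO.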

[4] = CCTE_Simmons_MITO_viability: CellTiter-Glo Viability Assessment for CCTE's HepG2 Seahorse XF Respirometric Screening Assay [post-hoc], Simmons Lab (AID 2284007; active means hit-call score of the fitted dose curve at least 0.9, where 1 is the maximum;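 on AC50: cells exposed to chemical for 90 min before the ATP read; actives lower ATP signal relative to DMSO baseline meaning reduced viability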)
In short: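 HepG2 cells exposed 90 min to 7 concentrations from 125 nM to 100 uM final, then ATP measured by luciferase luminescence. Three biological replicates per concentration; DMSO vehicle; dichlone control at 10 nM–100 uM.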

[5] = CCTE_Harrill_HTTr_Viability_DMEM_24hr: (Pilot) CCTE's 24-hour Cell Viability Assessment for the High-Throughput Transcriptomics (HTTr) Platform, in MCF-7 cells cultured in DMEM + 10% fetal bovine serum, Harrill Lab (AID 2283975)
In short: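 MCF-7 cells in DMEM with 10% FBS exposed for 24 hours to an eight-point dilution series. Membrane integrity by propidium iodide exclusion with high content imaging; bidirectional fit against DMSO.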

[6] = CCTE_Harrill_HTTr_Viability_PRF_DMEM_6hr: (Pilot) CCTE's 6-hour Cell Viability Assessment for the High-Throughput Transcriptomics (HTTr) Platform, in MCF-7 cells cultured phenol red-free DMEM + 10% charcoal-stripped fetal bovine serum, Harrill Lab (AID 2283976)
In short: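 MCF-7 cells in phenol red-free DMEM with 10% charcoal-stripped FBS exposed 6 hours to an eight-point dilution series. Propidium iodide exclusion imaged; curves fitted bidirectionally against DMSO.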

[7] = CCTE_Harrill_HTTr_Viability_PRF_DMEM_12hr: (Pilot) CCTE's 12-hour Cell Viability Assessment for the High-Throughput Transcriptomics (HTTr) Platform, in MCF-7 cells cultured in phenol red-free DMEM + 10% charcoal-stripped fetal bovine serum, Harrill Lab (AID 2283977)
In short: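 MCF-7 cells in phenol red-free DMEM with 10% charcoal-stripped FBS exposed 12 hours to an eight-point dilution series. Viability assessed by high-content imaging of propidium iodide exclusion; bidirectional fit versus DMSO.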

[8] = CCTE_Harrill_HTTr_Viability_PRF_DMEM_24hr: (Pilot) CCTE's 24-hour Cell Viability Assessment for the High-Throughput Transcriptomics (HTTr) Platform, in MCF-7 cells cultured in phenol red-free DMEM + 10% charcoal-stripped fetal bovine serum, Harrill Lab (AID 2283980)
In short: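 MCF-7 cells in phenol red-free DMEM with 10% charcoal-stripped FBS, eight-point dilution series, 24 h exposure. Membrane integrity by propidium iodide exclusion with high content imaging; bidirectional fit vs DMSO.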

[9] = CCTE_Harrill_HTTr_Apoptosis_DMEM_6hr: (Pilot) CCTE's 6-hour Apoptosis Assessment for the High-Throughput Transcriptomics (HTTr) Platform, in MCF-7 cells cultured in DMEM + 10% fetal bovine serum, Harrill Lab (AID 2283981)
In short: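 Caspase-3/7 activation read by high content imaging with CellEvent Caspase 3/7 Green in MCF-7 cells (DMEM + 10% FBS), 6 h after dosing; eight-point dilution series. Bidirectional fitting relative to DMSO baseline.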

[10] = CCTE_Harrill_HTTr_Apoptosis_DMEM_12hr: (Pilot) CCTE's 12-hour Apoptosis Assessment for the High-Throughput Transcriptomics (HTTr) Platform, in MCF-7 cells cultured in DMEM + 10% fetal bovine serum, Harrill Lab (AID 2283982)
In short: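 MCF-7 cells in DMEM + 10% FBS, exposed 12 h to an eight-point dilution series; caspase-3/7 activation imaged with CellEvent Green. Bidirectional fit versus DMSO.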

[11] = CCTE_Harrill_HTTr_Apoptosis_DMEM_24hr: (Pilot) CCTE's 24-hour Apoptosis Assessment for the High-Throughput Transcriptomics (HTTr) Platform, in MCF-7 cells cultured in DMEM + 10% fetal bovine serum, Harrill Lab (AID 2283983)
In short: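 MCF-7 cells in DMEM + 10% FBS, eight-point dilution series, 24 h exposure. Caspase-3/7 activation imaged by high-content imaging with CellEvent Caspase 3/7 Green. Bidirectional curve fitting against DMSO baseline.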

[12] = CCTE_Harrill_HTTr_Apoptosis_PRF_DMEM_6hr: (Pilot) CCTE's 6-hour Apoptosis Assessment for the High-Throughput Transcriptomics (HTTr) Platform, in MCF-7 cells cultured phenol red-free DMEM + 10% charcoal-stripped fetal bovine serum, Harrill Lab (AID 2283984)
In short: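 MCF-7 cells in phenol red-free DMEM + 10% charcoal-stripped FBS, eight-point dilution series, 6 h exposure. Caspase-3/7 activation imaged by high-content imaging with CellEvent Caspase 3/7 Green; bidirectional fit versus DMSO baseline.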

[13] = CCTE_Harrill_HTTr_Apoptosis_PRF_DMEM_12hr: (Pilot) CCTE's 12-hour Apoptosis Assessment for the High-Throughput Transcriptomics (HTTr) Platform, in MCF-7 cells cultured in phenol red-free DMEM + 10% charcoal-stripped fetal bovine serum, Harrill Lab (AID 2283985)
In short: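 MCF-7 cells in phenol red-free DMEM with 10% charcoal-stripped FBS, eight-point dilution series, 12 h exposure. Caspase-3/7 activation imaged by high content imaging with CellEvent Green reagent; bidirectional fit vs DMSO.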

[14] = CCTE_Harrill_HTTr_Apoptosis_PRF_DMEM_24hr: (Pilot) CCTE's 24-hour Apoptosis Assessment for the High-Throughput Transcriptomics (HTTr) Platform, in MCF-7 cells cultured in phenol red-free DMEM + 10% charcoal-stripped fetal bovine serum, Harrill Lab (AID 2283986)
In short: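 MCF-7 cells in phenol red-free DMEM with 10% charcoal-stripped FBS, exposed 24 h across an eight-point dilution series. Caspase-3/7 activation imaged with CellEvent Green by high content imaging; bidirectional fitting against DMSO.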

[15] = target: Nucleoli Translocation, AR (gene 367) (UniProt P10275); assay: UPITT_HCI_U2OS_AR_TIF2_Nucleoli_Agonist: University of Pittsburgh U2OS Androgen Receptor-Transcriptional Intermediary Factor 2 (AR-TIF2) Agonism High Content Imaging Assay for Nucleoli Translocation (AID 2283998; active means hit-call score of the fitted dose curve at least 0.9, where 1 is the maximum)
In short: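 U2OS cells expressing RFP-tagged human AR and GFP-tagged TIF2; red fluorescence in nucleoli quantified by high-content imaging. Primary screen at 20 uM final (0.2% DMSO); concentration-response 0.195–50 uM (0.5% DMSO), fitted upward versus DMSO.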

[16] = target: Ratio of Nucleoli Translocation and Cytoplasm, AR (gene 367) (UniProt P10275); assay: UPITT_HCI_U2OS_AR_TIF2_Nucleoli_Cytoplasm_Ratio_Antagonist: University of Pittsburgh U2OS Androgen Receptor-Transcriptional Intermediary Factor 2 (AR-TIF2) Antagonism High Content Imaging Assay for Ratio of Nucleoli Translocation and Cytoplasm (AID 2283999; active means hit-call score of the fitted dose curve at least 0.9, where 1 is the maximum;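 further: antagonists lower the DHT-driven ratio of nucleolar to cytoplasmic red signal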)
In short: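 U2OS cells co-expressing RFP-tagged human AR and GFP-tagged TIF2, antagonist mode with DHT as baseline. Nucleolar-to-cytoplasmic red fluorescence ratio imaged by high-content microscopy; final compound 20 uM (0.2% DMSO) primary, 0.195–50 uM (0.5% DMSO) concentration-response.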

[17] = target: Ratio of Nucleoli Translocation and Cytoplasm, AR (gene 367) (UniProt P10275); assay: UPITT_HCI_U2OS_AR_TIF2_Nucleoli_Cytoplasm_Ratio_Agonist: University of Pittsburgh U2OS Androgen Receptor-Transcriptional Intermediary Factor 2 (AR-TIF2) Agonism High Content Imaging Assay for Ratio of Nucleoli Translocation and Cytoplasm (AID 2284000; active means hit-call score of the fitted dose curve at least 0.9, where 1 is the maximum;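 further: hits raise the red nucleolar to cytoplasm ratio above vehicle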)
In short: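 U2OS cells expressing RFP-tagged human AR and GFP-tagged TIF2 were imaged by high-content fluorescence microscopy. The endpoint is the ratio of nucleolar to cytoplasmic red fluorescence, fitted for gain of signal relative to DMSO. Concentration-response spanned 0.195 to 50 uM final (0.5% DMSO).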

[18] = target: Nucleoli Translocation, AR (gene 367) (UniProt P10275); assay: UPITT_HCI_U2OS_AR_TIF2_Nucleoli_Antagonist: University of Pittsburgh U2OS Androgen Receptor-Transcriptional Intermediary Factor 2 (AR-TIF2) Antagonism High Content Imaging Assay for Nucleoli Translocation (AID 2283997; active means hit-call score of the fitted dose curve at least 0.9, where 1 is the maximum)
In short: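 U2OS cells expressing RFP-tagged human AR and GFP-tagged TIF2 were imaged by high-content fluorescence microscopy for red AR signal in the nucleolar region. Compounds were screened at 20 uM final (0.2% DMSO), with activity fitted relative to DHT as baseline.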

Measured: AC50

Sequence of Ratio of Nucleoli Translocation and Cytoplasm, AR (gene 367) (P10275 whole entry, looked up): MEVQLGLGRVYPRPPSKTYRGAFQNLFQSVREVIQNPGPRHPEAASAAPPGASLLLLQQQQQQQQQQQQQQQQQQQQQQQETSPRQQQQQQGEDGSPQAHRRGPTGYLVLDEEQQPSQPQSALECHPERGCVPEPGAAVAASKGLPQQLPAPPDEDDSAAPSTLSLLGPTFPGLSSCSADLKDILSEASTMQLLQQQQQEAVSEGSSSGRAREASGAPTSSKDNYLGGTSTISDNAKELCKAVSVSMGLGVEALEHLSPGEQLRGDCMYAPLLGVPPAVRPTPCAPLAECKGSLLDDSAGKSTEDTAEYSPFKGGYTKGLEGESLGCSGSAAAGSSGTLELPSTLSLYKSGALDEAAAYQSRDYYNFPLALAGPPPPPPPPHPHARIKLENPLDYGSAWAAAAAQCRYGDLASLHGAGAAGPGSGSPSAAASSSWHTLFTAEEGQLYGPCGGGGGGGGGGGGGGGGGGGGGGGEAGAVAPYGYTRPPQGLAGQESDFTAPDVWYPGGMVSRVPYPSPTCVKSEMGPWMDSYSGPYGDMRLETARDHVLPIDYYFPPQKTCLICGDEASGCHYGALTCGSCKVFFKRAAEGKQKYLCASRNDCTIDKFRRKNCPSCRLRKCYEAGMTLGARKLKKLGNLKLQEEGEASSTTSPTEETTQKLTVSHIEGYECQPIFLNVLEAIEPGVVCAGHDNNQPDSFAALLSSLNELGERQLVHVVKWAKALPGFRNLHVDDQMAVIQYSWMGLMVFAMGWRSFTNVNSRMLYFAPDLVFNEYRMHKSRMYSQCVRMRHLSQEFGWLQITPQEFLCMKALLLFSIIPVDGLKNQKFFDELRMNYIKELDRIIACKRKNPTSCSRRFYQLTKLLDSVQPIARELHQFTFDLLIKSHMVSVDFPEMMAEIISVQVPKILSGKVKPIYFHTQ
Sequence of Nucleoli Translocation, AR (gene 367) (P10275 whole entry, looked up): as above

CCN(CC)c1nc(C)cc(OP(=S)(OC)OC)n1
inactive: [1] | [2] | [3] | [4]

Cc1c(COC(=O)[C@@H]2[C@H](/C=C(\Cl)C(F)(F)F)C2(C)C)cccc1-c1ccccc1
inactive: [5] | [6] | [7] | [8] | [9] | [10] | [11] | [12] | [13] | [14] | [1] | [2] | [3] | [4]

CCOP(=S)(OCC)Oc1nc(Cl)n(C(C)C)n1
inactive: [3] | [4]
active: [1] 29.3 µM | [2] 38.5 µM

Cc1ccc(N=CN(C)C=Nc2ccc(C)cc2C)c(C)c1
inactive: [1] | [2] | [3]

CCCCC(C#N)(Cn1cncn1)c1ccc(Cl)cc1 (centres undefined)
inactive: [1] | [2] | [3]

Nc1c(Cl)c(F)nc(OCC(=O)O)c1Cl
inactive: [15] | [16] | [17] | [1] | [2] | [3]

COC(=O)c1c(C(F)F)nc(C(F)(F)F)c(C2=NCCS2)c1CC(C)C
inactive: [18] | [15] | [17]

CCCCC(O)(Cn1cncn1)c1ccc(Cl)cc1Cl (centres undefined)
active: [18] 62.7 µM | [15] 78.4 µM | [17] 77.3 µM | [1] 41 µM | [2] 60.5 µM | [4] 10.1 µM
inactive: [16] | [3]

C=CCOC(=O)C(C)(C)OC(=O)c1cc(-n2c(=O)cc(C(F)(F)F)n(C)c2=O)ccc1Cl
inactive: [5] | [6] | [7] | [8] | [9] | [10] | [11] | [12] | [13] | [14]

CC(C)(C)C(=O)C(Oc1ccc(Cl)cc1)n1cncn1 (centres undefined)
active: [1] 40.6 µM | [2] 47.2 µM
inactive: [3] | [4]
